Measured values taken from the supplement of paper PMC6897291.
Counter-ions that a name gives are not always drawn.

What was measured:
U-2932 [1] = assay: growth inhibition by drug alone (1 - RLU/untreated control) (fraction); higher = stronger inhibition; details: 177Lu-lilotomab satetraxetan 0 ug/ml
In short: (§1)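 With or without 18 h pretreatment by a radiolabelled anti-CD37 antibody conjugate (~600 MBq/mg; 0.5 µg/ml RIVA, 1 µg/ml U-2932), RIVA and U-2932 cells were washed and plated at 3,000 cells/well. Pre-printed compound doses were 10/100 nM for RIVA and 10/1,000 nM for U-2932. Growth inhibition uses RealTime-Glo RLU relative to the untreated no-drug wells. The calculation is 1 − RLU/mean of 48 such wells per plate, with reads daily from day 3 after 1 h at 37°C.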

RIVA [2] = assay: as above; details: 177Lu-lilotomab satetraxetan 0 ug/ml
In short: as §1

U-2932 [3] = assay: growth inhibition by drug plus 177Lu-lilotomab satetraxetan (1 - RLU/untreated control) (fraction); higher = stronger inhibition; details: 177Lu-lilotomab satetraxetan 1 ug/ml
In short: as §1

RIVA [4] = assay: as above; details: 177Lu-lilotomab satetraxetan 0.5 ug/ml
In short: as §1

SMILES	growth inhibition by drug alone (U-2932 [1]; 10 nM, time (day): 3)	growth inhibition by drug alone (U-2932 [1]; 10 nM, time (day): 4)	growth inhibition by drug alone (U-2932 [1]; 10 nM, time (day): 5)	growth inhibition by drug alone (U-2932 [1]; 10 nM, time (day): 6)	growth inhibition by drug alone (U-2932 [1]; 1000 nM, time (day): 3)	growth inhibition by drug alone (U-2932 [1]; 1000 nM, time (day): 4)	growth inhibition by drug alone (U-2932 [1]; 1000 nM, time (day): 5)	growth inhibition by drug alone (U-2932 [1]; 1000 nM, time (day): 6)	growth inhibition by drug alone (RIVA [2]; 10 nM, time (day): 3)	growth inhibition by drug alone (RIVA [2]; 10 nM, time (day): 4)	growth inhibition by drug alone (RIVA [2]; 10 nM, time (day): 5)	growth inhibition by drug alone (RIVA [2]; 10 nM, time (day): 6)	growth inhibition by drug alone (RIVA [2]; 100 nM, time (day): 3)	growth inhibition by drug alone (RIVA [2]; 100 nM, time (day): 4)	growth inhibition by drug alone (RIVA [2]; 100 nM, time (day): 5)	growth inhibition by drug alone (RIVA [2]; 100 nM, time (day): 6)	growth inhibition by drug plus 177Lu-lilotomab satetraxetan (U-2932 [3]; 10 nM, time (day): 3)	growth inhibition by drug plus 177Lu-lilotomab satetraxetan (U-2932 [3]; 10 nM, time (day): 4)	growth inhibition by drug plus 177Lu-lilotomab satetraxetan (U-2932 [3]; 10 nM, time (day): 5)	growth inhibition by drug plus 177Lu-lilotomab satetraxetan (U-2932 [3]; 10 nM, time (day): 6)	growth inhibition by drug plus 177Lu-lilotomab satetraxetan (U-2932 [3]; 1000 nM, time (day): 3)	growth inhibition by drug plus 177Lu-lilotomab satetraxetan (U-2932 [3]; 1000 nM, time (day): 4)	growth inhibition by drug plus 177Lu-lilotomab satetraxetan (U-2932 [3]; 1000 nM, time (day): 5)	growth inhibition by drug plus 177Lu-lilotomab satetraxetan (U-2932 [3]; 1000 nM, time (day): 6)	growth inhibition by drug plus 177Lu-lilotomab satetraxetan (RIVA [4]; 10 nM, time (day): 3)	growth inhibition by drug plus 177Lu-lilotomab satetraxetan (RIVA [4]; 10 nM, time (day): 4)	growth inhibition by drug plus 177Lu-lilotomab satetraxetan (RIVA [4]; 10 nM, time (day): 5)	growth inhibition by drug plus 177Lu-lilotomab satetraxetan (RIVA [4]; 10 nM, time (day): 6)	growth inhibition by drug plus 177Lu-lilotomab satetraxetan (RIVA [4]; 100 nM, time (day): 3)	growth inhibition by drug plus 177Lu-lilotomab satetraxetan (RIVA [4]; 100 nM, time (day): 4)	growth inhibition by drug plus 177Lu-lilotomab satetraxetan (RIVA [4]; 100 nM, time (day): 5)	growth inhibition by drug plus 177Lu-lilotomab satetraxetan (RIVA [4]; 100 nM, time (day): 6)
CC(C)c1ccc(Cn2ccc3c4c(N)nc(NC5CC5)nc4ccc32)cc1	0.155	0.138	0.0759	0.0356	0.976	0.977	0.982	0.985	0.0749	0.155	0.0828	-0.0413	0.639	0.486	0.491	0.444	0.151	0.196	0.261	0.274	0.982	0.983	0.986	0.989	0.658	0.702	0.716	0.712	0.787	0.778	0.786	0.799
CC(C)OC(=O)C1=CN(C(=O)c2ccc(F)c(F)c2)CC(C)(C)c2c1[nH]c1ccccc21	0.0404	-0.0052	-0.0866	-0.191	-0.0177	-0.00403	-0.0481	-0.039	0.0268	0.00242	0.00693	-0.0298	-0.161	-0.106	-0.145	-0.234	0.0558	0.102	0.14	0.204	0.038	0.085	0.0862	0.162	0.587	0.594	0.614	0.598	0.546	0.595	0.608	0.597
COc1ccc2c(c1)CCC1C2CCC2(C)C(NCCCCCCN3C(=O)C=CC3=O)CCC12 (stereo unspecified)	0.079	0.0406	0.0171	-0.0318	-0.0546	0.0273	-0.0312	-0.361	-0.042	-0.062	-0.0736	-0.13	-0.374	-0.291	-0.321	-0.444	0.00613	0.0631	0.103	0.161	-0.0126	0.0436	0.0468	0.107	0.506	0.561	0.586	0.598	0.502	0.567	0.571	0.58
COC(=O)Nc1ccc(-c2nc(N3CCOCC3)c3cnn(C4CCN(C(=O)OC)CC4)c3n2)cc1	0.122	0.107	0.0346	-0.00417	0.454	0.381	0.375	0.388	0.0376	0.1	0.0593	-0.105	0.0485	0.0181	0.033	0.00434	0.113	0.147	0.233	0.252	0.395	0.315	0.348	0.433	0.624	0.663	0.677	0.664	0.468	0.537	0.55	0.563
CC(C)C[C@@H](C(=O)N[C@H](C(=O)OC1CCCC1)c1ccccc1)[C@H](O)C(=O)NO [Tosedostat (CHR2797)]	0.0666	0.0228	-0.0512	-0.123	-0.142	-0.112	-0.102	-0.0781	0.0304	0.0133	0.000967	-0.0544	-0.208	-0.212	-0.221	-0.3	0.00927	0.0682	0.108	0.162	-0.0889	-0.0223	0.0204	0.176	0.571	0.596	0.613	0.62	0.559	0.591	0.602	0.604
CN(C)CCCN=c1c2ccccc2n(C)c2[nH]c(=O)n(C)c(=O)c12	0.111	0.0704	-0.00376	-0.0149	0.0731	0.0794	0.011	0.0933	0.0709	0.0541	0.026	-0.0499	-0.0848	-0.0419	-0.079	-0.137	0.0369	0.0857	0.138	0.24	0.0936	0.125	0.147	0.272	0.529	0.576	0.589	0.604	0.563	0.592	0.601	0.604
COc1nc(-c2ccc3c(c2)OCO3)n(-c2ccc(NC(=O)CSc3ccccc3)cc2)n1 [SecinH3]	-0.0611	-0.0455	-0.0236	0.124	-0.143	-0.0966	-0.134	-0.195	-0.242	-0.224	-0.27	-0.428	-0.311	-0.358	-0.334	-0.394	-0.0793	-0.0496	-0.0101	0.122	-0.197	-0.087	-0.0724	-0.0297	0.275	0.448	0.482	0.494	0.323	0.424	0.437	0.419
CNC(=O)c1cc(Oc2ccc(NC(=O)Nc3ccc(Cl)c(C(F)(F)F)c3)cc2)ccn1 [Sorafenib (Nexavar)]	0.065	0.061	0.0056	-0.0896	0.0548	0.172	0.16	0.0821	-0.0351	-0.0584	-0.0811	-0.269	-0.171	-0.0734	-0.0752	-0.125	-0.0368	-0.00107	-0.00478	0.0413	-0.000329	0.177	0.189	0.145	0.328	0.487	0.498	0.507	0.415	0.561	0.594	0.583
Nc1ncn([C@@H]2O[C@H](CO)[C@@H](O)[C@H]2O)c(=O)n1 [Azacitidine (Vidaza)]	-0.0982	-0.0929	-0.0726	-0.0507	-0.188	-0.0618	0.0181	0.17	-0.294	-0.286	-0.358	-0.438	-0.343	-0.332	-0.3	-0.406	-0.107	-0.0484	0.0134	-0.00849	-0.0673	0.0405	0.146	0.324	0.407	0.483	0.506	0.5	0.241	0.37	0.362	0.374
Nc1nc(OCc2cc(Br)cs2)c2[nH]cnc2n1 [Lomeguatrib]	-0.115	-0.036	-0.163	-0.244	-0.0214	-0.011	-0.105	-0.195	-0.0122	-0.0435	-0.118	-0.367	-0.0285	-0.0397	-0.0789	-0.154	0.00798	0.0431	0.0314	0.114	-0.0706	0.00418	0.025	0.00957	0.437	0.531	0.544	0.548	0.404	0.479	0.488	0.463
COc1ccc(-c2ccc3c(N4CCOC[C@@H]4C)nc(N4CCOC[C@@H]4C)nc3n2)cc1CO	0.165	0.142	0.0822	0.157	0.896	0.892	0.897	0.909	0.0033	-0.0925	-0.125	-0.292	0.617	0.609	0.575	0.472	0.124	0.14	0.163	0.253	0.899	0.893	0.902	0.923	0.495	0.529	0.545	0.545	0.749	0.763	0.762	0.744
COc1cc2/c(=N/c3ccc(Br)cc3F)nc[nH]c2cc1OCC1CCN(C)CC1 [Vandetanib (Zactima)]	-0.05	-0.0325	-0.0228	0.016	-0.236	-0.171	-0.167	-0.12	-0.203	-0.201	-0.23	-0.529	-0.273	-0.353	-0.318	-0.441	-0.0662	-0.0404	-0.009	0.0527	-0.276	-0.164	-0.119	-0.041	0.331	0.49	0.516	0.535	0.268	0.377	0.373	0.355
Cn1cncc1[C@@](N)(c1ccc(Cl)cc1)c1ccc2c(c1)c(-c1cccc(Cl)c1)cc(=O)n2C [Tipifarnib (Zarnestra)]	0.0908	0.0396	0.00741	-0.0584	0.757	0.8	0.836	0.863	-0.055	-0.241	-0.428	-0.678	-0.0203	-0.124	-0.267	-0.517	0.0185	0.0674	0.106	0.1	0.777	0.805	0.847	0.882	0.37	0.421	0.452	0.489	0.482	0.521	0.511	0.536
O=C1c2c(O)ccc(O)c2C(=O)c2c(NCCNCCO)ccc(NCCNCCO)c21 [Mitoxantrone Hydrochloride]	0.436	0.52	0.635	0.732	0.945	0.971	0.981	0.986	0.293	0.565	0.667	0.759	0.568	0.82	0.873	0.904	0.559	0.694	0.81	0.881	0.971	0.982	0.987	0.99	0.83	0.913	0.95	0.968	0.736	0.92	–	–
